Assay outcomes (PubChem)
A549 viability: kills or reduces viability of A549 cells in Nrf2 counter-screen; A549 ARE-Fluc cells, CellTiter-Fluor viability, 18-24 h; Potency, µM (doses to about 46 µM), for the others: top-dose activity change, negative = cytotoxicity, hits mostly inhibitors; actives 0.16% (n = 390,000); AID 504648; note: % is set by controls: 0 for no effect and ±100 for the full control effect
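Cytotoxicity counterscreen: CellTiter-Fluor fluorescence was measured in A549 ARE_Fluc cells after 18-24 h of compound exposure in a concentration series. The subsequent BugLite luminescent read reports ARE-luciferase activity.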
Nrf2 inh: inhibitors of Nrf2 signaling. A549 ARE-Fluc reporter, luciferase luminescence, 18-24 h. Potency, µM (top dose mostly 46 µM), for the others: at the top dose activity change, negative = inhibition, hits mostly inhibitors. AID 504444. actives 2.1% (n = 360,000); note: % is set by controls: 0 for no effect and ±100 for the full control effect; nearly all actives have a fitted effect of over 60% in size
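Quantitative HTS in A549 cells stably bearing an antioxidant response element-firefly luciferase construct. Inhibition of Nrf2-driven transcription was scored by luminescence after 18-24 h of compound exposure at 37 °C.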
Nrf2 ARE act: Nrf2 pathway activation; AREc32 ARE-luciferase reporter (MCF7-derived line), luminescence, 24 h; actives 0.31% (n = 410,000); Potency, µM (doses to about 46.1 µM), for inactives: at the highest dose activation, most hits filed as activators; AID 624171; note: % of control where 0% means no effect; nearly all actives have a fitted effect of over 65% in size
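ARE-driven firefly luciferase activity in AREc32 cells measured after a 24 hr compound exposure at 37 deg C, using Steady-Glo reagent and a 30 min room-temperature hold.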
ELG1 DNA repair: blocks ELG1-dependent DNA repair in HEK293T cells | HEK293T ELG1-luciferase reporter, luminescence, 16 h; DNA damage induced by 5-fluorouridine | Potency, µM (series often up to 46.1 µM), for the others: at the top dose activity change, negative = inhibition, most hits filed as inhibitors | actives 2.3% (n = 330,000) | AID 504467; note: % is set by controls: 0 for no effect and ±100 for the full control effect; nearly all actives have a fitted effect of over 55% in size
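Overnight (16 hr) co-exposure of 2,000 cells/well to 5-fluorouridine and compound at 37 °C preceded detection. Luciferase was quantified via ONE-Glo luminescence; loss of signal denotes inhibition.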
An asterisk follows results filed as active; ? = inconclusive; · = no result shown; [ ] = another dose, or the depositor's remark. Shown are actives, neighbours in structure and some others; about 3.7% of the full set was active somewhere. Calls come from the whole dose curve; as a rule, active = well fitted curve in the direction sought with a large enough effect; inconclusive = small, poorly fitted or top-dose-only effect, or another doubt; inactive = no such curve, though single readings can be large; an effect the other way counts as inactive or inconclusive. Potency is the fitted concentration of half-maximal effect.

SMILES	A549 viability	Nrf2 inh	Nrf2 ARE act	ELG1 DNA repair
Cc1c(C(=O)Nc2ccc(F)cc2)oc2ccc(S(=O)(=O)N3CC(C)CC(C)C3)cc12 (stereo not given)	-15%	7.3µM*	0%	?
COc1ccc(OC)c(-c2nc3c(C)n[nH]c(=O)c3[nH]2)c1	-6%	-2%	5%	6.5µM*
CC(=O)Nc1ccc(NC(=O)CSc2nc3ccccc3o2)cc1	-1%	22%	4%	?
COc1ccc(NC(=O)c2[nH]c(C)c(C(C)=O)c2C)cc1	4%	?	9%	?
CC(=O)Nc1ccc(S(=O)(=O)N2CCC(n3cnc4cc(F)ccc43)CC2)cc1	-1%	?	-1%	10µM*
CCN(CCCNC(=O)c1cc2cc3cc(OC)ccc3nc2s1)c1cccc(C)c1	-13%	26µM*	1%	·
O=C(c1ccc2c(c1)OCCO2)C1CCN(S(=O)(=O)c2ccccc2F)CC1	-21%	13µM*	0%	-10%
C=CC[C@H](CC(=O)N(CCO)Cc1ccccc1)C(=O)NC[C@H](OC(=O)[C@@H](CC=C)Cc1ccc(F)cc1)c1ccccc1	?	18µM*	-5%	15µM*
Cc1cc(C)c2c(N)c(C(=O)c3ccccc3Cl)sc2n1	-11%	?	0%	-27%
CCCCCOc1ccccc1CN1C(=O)C(=O)c2cc(C)ccc21	2%	3%	0%	·
CCOC(=O)c1ccccc1NC(=O)NC(C)c1c(-n2cccc2)sc(C)c1C (stereo not given)	1%	4%	3%	·
COc1ccc2c(c1)c1c(c(=O)n(Cc3ccccc3)c(=O)n1CC(=O)Nc1ccccc1F)n2C	14%	?	0%	·
CCc1ccc(S(=O)(=O)c2cn(Cc3ccccc3F)c3cc(OC)c(OC)cc3c2=O)cc1	2%	-17%	0%	·
CCc1ccc2[nH]c3nc(SCC(=O)NNC(=O)c4ccc(C(C)(C)C)cc4)nnc3c2c1	12µM*	?	-1%	-1%
CCNC(=O)/C(C#N)=C/c1c(N(Cc2ccccc2)Cc2ccccc2)nc2ccccn2c1=O	?	?	4%	12µM*
CC1CC(C)CN(c2nc(NCc3ccco3)nc(N)c2[N+](=O)[O-])C1 (stereo not given)	-25%	23µM*	22%	?
CCOc1ccc(CNC(=O)C2CCN(S(=O)(=O)N3CCC(C)CC3)CC2)cc1OC	14%	·	0%	·
CS(=O)(=O)Nc1cccc(NC(=O)C2Cc3c(-c4cccc(F)c4)ccnc3O2)c1 (stereo not given)	·	·	1%	·
CCN(C[C@H]1N[C@@](CC)(C(=O)OC)[C@H]2C(=O)N(Cc3ccccc3)C(=O)[C@@H]12)C(=O)c1ccc(C)cc1	-11%	5%	0%	8.2µM*
CCOc1ccc(-c2cc(CCCC(=O)NCCc3cc(OC)c(OC)c(OC)c3)no2)cc1	-4%	15µM*	-1%	·
CC1=C(C(=O)OC2CCCCCCC2)C(c2cc3c(cc2Br)OCO3)CC(=O)N1 (stereo not given)	?	21µM*	0%	8%
COCCN(CCOC)c1nc(-c2ccccc2)nc2ccccc12	-7%	-7%	3%	26µM*
COc1ccc(NC(=O)CSc2nc3sc(C)cc3c(=O)n2C)cc1	-16%	-8%	0%	15%
Cc1cc(NC(=O)c2noc3c2CCCC3)nn1Cc1ccc(Cl)cc1	-12%	23µM*	4%	-25%
O=C(C1=C[C@@H](c2csc3ccccc23)C[C@@H](OCc2ccc(CO)cc2)O1)N1CCN(Cc2ccc3c(c2)OCO3)CC1	-13%	?	8%	9.2µM*
SMILES	A549 viability	Nrf2 inh	Nrf2 ARE act	ELG1 DNA repair
CC(=O)NC(CC(=O)OCC(=O)N1CCN(S(=O)(=O)c2ccc(C)cc2C)CC1)c1ccccc1 (stereo not given)	4%	21µM*	1%	-22%
COc1ccc2[nH]c3c(c2c1)CCN1C(=O)C(CC(=O)NCCN2CCOCC2)C[C@H](C(=O)N2CCCCC2)[C@@]31CCc1ccccc1 (stereo not given in full)	-3%	-2%	0%	16%
c1ccc(Cc2nnc(N3CCCCC3)c3ccccc23)cc1	?	18µM*	2%	0%
Cc1ccc2c(c1)S/C(=C\c1cccc[n+]1C)N2CCO	-19%	4.6µM*	3%	?
C[n+]1ccc(/C=C/c2cccs2)cc1	8.2µM*	2.3µM*	2%	?
CC(NC(=O)CCCN1C(=O)CCn2nc(-c3cn(C)c4ccccc34)cc21)c1ccccc1 (stereo not given)	-1%	·	6%	·
C/C(=N/Nc1ccccc1[N+](=O)[O-])c1ccc([N+](=O)[O-])cc1	10%	3%	8%	14%
S=C(Nc1ccc(N2CCOCC2)cc1)Nc1ccc2snnc2c1	7%	11%	5%	6%
CCC(Sc1nnc(C)s1)C(=O)Nc1nccs1 (stereo not given)	7%	8%	0%	?
COc1ccc2cc(CCNC(=O)c3cccc([N+](=O)[O-])c3)c(=O)[nH]c2c1	-10%	?	0%	?
O=C(Nc1ccccc1O)c1ccc(C(=O)c2ccccc2)o1	0%	16%	13µM*	-1%
Cc1ccc(S(=O)(=O)N2CCN(c3ccc4nnc(-c5ccccc5)n4n3)CC2)cc1	-2%	-9%	3%	-18%
Cc1nc2ccccc2c(=O)n1/N=C/c1cn[nH]c1-c1ccccc1	2%	-17%	0%	?
COc1ccc2[nH]c(C(=O)N/N=C/c3ccc(O)cc3O)cc2c1	-30%	2.3µM*	-1%	?
CCOC(=O)c1cc(S(=O)(=O)N(C)Cc2ccccc2)cn1C	1%	-13%	-2%	3%
Cc1cc(Nc2cccc([N+](=O)[O-])c2)n2c(nc3ccccc32)c1C#N	?	10µM*	4%	?
CC1=NNC(=O)C1CC(=O)N/N=C/C=C/c1ccccc1 (stereo not given)	-3%	-29%	4%	2%
Cn1c(SCC(=O)NCc2ccc3c(c2)OCO3)nc2scc(-c3cccs3)c2c1=O	-9%	?	1%	13µM*
Cn1cc(S(=O)(=O)N2CCCCCC2)cc1C(=O)NCc1ccc(Cl)cc1	3%	·	4%	·
CC(=O)Nc1ccc(Nc2nc(C)nc3c2oc2ccccc23)cc1	-2%	-5%	4%	?
Cc1ccc(-c2nc3ccccc3[nH]2)cc1NC(=S)NC(=O)c1ccccc1Br	?	18µM*	2%	?
COc1ccc(/C=N\NC(=O)c2ccccc2)cc1COc1ccc(F)cc1	-17%	?	1%	?
C=CCOC(=O)C1=C[C@H](c2coc3ccccc3c2=O)C[C@H](OCc2ccc(CO)cc2)O1	-2%	4%	-1%	8.2µM*
